Measured values as given in PubChem BioAssay.
Inconclusive results are not listed. Calls of active or inactive are those of the source.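 Rule for the calls, unless noted: active = viability at or below 27.92% in each of two runs, the all-compound median minus 4 SD; inconclusive = no clear call, values can overlap the other calls; inactive = the rest.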

Assay: growth suppression of beta-catenin knockout HCT116, pilot screen, human colon tumor cells (AID 823;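 active = cell viability at or below a set limit in both duplicate runs, the limit being the all-compound median minus 4 SD, cut at about 23% in these data, passing the limit was not always enough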;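 note: 0% = wells killed by 20 µM Hyamine and 100% = untreated DMSO cell wells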)
Details: CellTiter-Glo, 60 h, at 10 µM, active compounds read low

| Structure (SMILES) | viability |
| --- | --- |
| COc1ccccc1NC1C=CS(=O)(=O)C1 (stereo not given) | 99.5% (inactive) |
| COc1ccccc1CNC(=O)c1cnc2sccn2c1=O | 107% (inactive) |
| CCOc1ccccc1N1C(=O)c2cccnc2C1=O | 102% (inactive) |
| COc1ccc(NC(=O)c2c(-c3ccccc3)noc2C)c(OC)c1 | 97.4% (inactive) |
| COc1ccc(NC(=O)C2CCCN(S(=O)(=O)c3cccc4cccnc34)C2)cc1 (stereo not given) | 88.2% (inactive) |
| COCCCNC(=O)c1cc2c(-c3ccc(Cl)cc3)nn(C)c2s1 | 82.9% (inactive) |
| CSc1nnc(NC(=O)c2cc3ccccc3oc2=O)s1 | 93.8% (inactive) |
| CCC(CC)C(=O)Nc1cc(=O)n(C)c(=O)n1C | 92.8% (inactive) |
| CNc1nc(C)nc(-c2ccccc2O)n1 | 98.5% (inactive) |
| Cc1ccc(C)c(NC(=O)CS(=O)(=O)c2cn(C)c3ccccc23)c1 | 103% (inactive) |
| CC1(C)Cc2c(sc3c2c(=N)n(Cc2ccco2)c(=O)n3Cc2ccc(Cl)cc2)CO1 | 79.9% (inactive) |
| CCOC(=O)c1sc(NC(=O)COC(=O)c2ccco2)nc1C | 87.7% (inactive) |
| CN(C)CCNC(=O)c1cc2cc(Br)ccc2oc1=O | 81.6% (inactive) |
| Cn1c2c(c(=O)n(C)c1=O)C1c3ccccc3OCC1C(C)(C)O2 (stereo not given) | 98.7% (inactive) |
| Cc1onc(-c2ccccc2Cl)c1C(=O)Nc1ccc(S(=O)(=O)N2CCCC2)cc1 | 86.3% (inactive) |
| COc1ccc(C2C(C(=O)NCc3cccnc3)c3ccccc3C(=O)N2C)cc1OC (stereo not given) | 101% (inactive) |
| CC(=O)c1c(C)cc(C)c(CSc2nc(C)cc(=O)[nH]2)c1C | 83% (inactive) |
| CCOC(=O)C1CCCN(C(=O)Cn2nc(CC)n3c(cc4sccc43)c2=O)C1 (stereo not given) | 105% (inactive) |
| CCCCN(C)C(=O)C(Cc1ccccc1)NS(=O)(=O)c1ccc2c(c1)CCC(=O)N2 (stereo not given) | 89.5% (inactive) |
| CC(C)Sc1nnc(Cn2c(=O)sc3ccccc32)n1-c1ccccc1 | 87.1% (inactive) |

| Structure (SMILES) | viability |
| --- | --- |
| Cc1csc(C(C#N)C(=O)c2cc3ccccc3o2)n1 (stereo not given) | 93.7% (inactive) |
| O=C(O)c1ccc(Cl)c2c1C1C=CCC1C(c1ccccn1)N2 (stereo not given) | 98.3% (inactive) |
| CCCCOC(=O)Nc1ccccc1C(N)=O | 95.3% (inactive) |
| CCOC(=O)C1CCCN(C(=O)Cn2nc(Cc3cccnc3)c3ccccc3c2=O)C1 (stereo not given) | 99.5% (inactive) |
| CCN1C(=O)c2ccccc2S(=O)c2ccc(C(=O)NCCCN3CCCC3=O)cc21 (stereo not given) | 97.5% (inactive) |
| CCCCCOC(=O)NCC(O)c1ccccc1 (stereo not given) | 101% (inactive) |
| O=C(NCC(c1ccc(F)cc1)N1CCOCC1)c1ccc(Br)o1 (stereo not given) | 86.3% (inactive) |
| CCOC(=O)N1CCC(N2CC34C=CC(O3)C(C(=O)Nc3ccc(C)cc3)C4C2=O)CC1 (stereo not given) | 100% (inactive) |
| O=C(CSc1cn(Cc2ccccc2)c2ccccc12)Nc1nccs1 | 88.8% (inactive) |
| O=C(CN1CCN(c2ncccn2)CC1)N1CCN(C(c2ccccc2)c2ccccc2)CC1 | 84.8% (inactive) |
| CCOC(=O)N1CCC(NC(=O)c2cc3ccccn3n2)CC1 | 97.5% (inactive) |
| O=P(O)(CCc1ccccn1)CN1CCOCC1 | 92.6% (inactive) |
| CCCc1cc(C(=O)Nc2cc(OC)c(Cl)cc2OC)no1 | 89.5% (inactive) |
| CCN(CC)C(=O)CCCOc1ccc(Cl)cc1Cl | 76.7% (inactive) |
| CCOC(=O)c1ccc(NC(=O)C2C3C=CC(C3)C2C(=O)O)cc1 (stereo not given) | 98.5% (inactive) |
| Cc1ccc(C2=[N+]([O-])C3(CCCCC/C3=N\O)N(O)C2(C)C)o1 (stereo not given) | 99% (inactive) |
| Cc1ccc(N(C)C(=O)N2CCN(S(=O)(=O)c3ccc(C)cc3)CC2)cc1 | 93.7% (inactive) |
| COc1ccc(OC)c(NC(=O)Cn2cnc3c(cnn3-c3ccccc3)c2=O)c1 | 98% (inactive) |
| CC1CCCCC1NC(=O)CCS(=O)(=O)c1cccc2nonc12 (stereo not given) | 98.9% (inactive) |
| O=C(NCCSCc1ccco1)c1ccc(CN2CCOCC2)cc1 | 101% (inactive) |

Assay: growth suppression of PTEN-deleted HCT116, pilot screen, cell-based, HCT116 clonal line, CellTiter-Glo (AID 824);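 note: 0% = 20 µM Hyamine control and 100% = vehicle cell control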
Details: 60 h, at 10 µM, active compounds read low

| Structure (SMILES) | viability |
| --- | --- |
| COc1ccccc1NC1C=CS(=O)(=O)C1 (stereo not given) | 94.4% (inactive) |
| COc1ccccc1CNC(=O)c1cnc2sccn2c1=O | 90.3% (inactive) |
| CCOc1ccccc1N1C(=O)c2cccnc2C1=O | 98.7% (inactive) |
| COc1ccc(NC(=O)c2c(-c3ccccc3)noc2C)c(OC)c1 | 92.6% (inactive) |
| COc1ccc(NC(=O)C2CCCN(S(=O)(=O)c3cccc4cccnc34)C2)cc1 (stereo not given) | 85.5% (inactive) |
| COCCCNC(=O)c1cc2c(-c3ccc(Cl)cc3)nn(C)c2s1 | 84.5% (inactive) |
| CSc1nnc(NC(=O)c2cc3ccccc3oc2=O)s1 | 95.5% (inactive) |
| CCC(CC)C(=O)Nc1cc(=O)n(C)c(=O)n1C | 87.4% (inactive) |
| CNc1nc(C)nc(-c2ccccc2O)n1 | 92.8% (inactive) |
| Cc1ccc(C)c(NC(=O)CS(=O)(=O)c2cn(C)c3ccccc23)c1 | 98.2% (inactive) |
| CC1(C)Cc2c(sc3c2c(=N)n(Cc2ccco2)c(=O)n3Cc2ccc(Cl)cc2)CO1 | 70.6% (inactive) |
| CCOC(=O)c1sc(NC(=O)COC(=O)c2ccco2)nc1C | 89.6% (inactive) |
| CN(C)CCNC(=O)c1cc2cc(Br)ccc2oc1=O | 84.5% (inactive) |
| Cn1c2c(c(=O)n(C)c1=O)C1c3ccccc3OCC1C(C)(C)O2 (stereo not given) | 96.1% (inactive) |
| Cc1onc(-c2ccccc2Cl)c1C(=O)Nc1ccc(S(=O)(=O)N2CCCC2)cc1 | 81.2% (inactive) |
| COc1ccc(C2C(C(=O)NCc3cccnc3)c3ccccc3C(=O)N2C)cc1OC (stereo not given) | 96.6% (inactive) |
| CC(=O)c1c(C)cc(C)c(CSc2nc(C)cc(=O)[nH]2)c1C | 74.2% (inactive) |
| CCOC(=O)C1CCCN(C(=O)Cn2nc(CC)n3c(cc4sccc43)c2=O)C1 (stereo not given) | 105% (inactive) |
| CCCCN(C)C(=O)C(Cc1ccccc1)NS(=O)(=O)c1ccc2c(c1)CCC(=O)N2 (stereo not given) | 90.2% (inactive) |
| CC(C)Sc1nnc(Cn2c(=O)sc3ccccc32)n1-c1ccccc1 | 86.5% (inactive) |

| Structure (SMILES) | viability |
| --- | --- |
| Cc1csc(C(C#N)C(=O)c2cc3ccccc3o2)n1 (stereo not given) | 85.3% (inactive) |
| O=C(O)c1ccc(Cl)c2c1C1C=CCC1C(c1ccccn1)N2 (stereo not given) | 94.6% (inactive) |
| CCCCOC(=O)Nc1ccccc1C(N)=O | 102% (inactive) |
| CCOC(=O)C1CCCN(C(=O)Cn2nc(Cc3cccnc3)c3ccccc3c2=O)C1 (stereo not given) | 102% (inactive) |
| CCN1C(=O)c2ccccc2S(=O)c2ccc(C(=O)NCCCN3CCCC3=O)cc21 (stereo not given) | 87.7% (inactive) |
| CCCCCOC(=O)NCC(O)c1ccccc1 (stereo not given) | 95.5% (inactive) |
| O=C(NCC(c1ccc(F)cc1)N1CCOCC1)c1ccc(Br)o1 (stereo not given) | 81.8% (inactive) |
| CCOC(=O)N1CCC(N2CC34C=CC(O3)C(C(=O)Nc3ccc(C)cc3)C4C2=O)CC1 (stereo not given) | 102% (inactive) |
| O=C(CSc1cn(Cc2ccccc2)c2ccccc12)Nc1nccs1 | 85.4% (inactive) |
| O=C(CN1CCN(c2ncccn2)CC1)N1CCN(C(c2ccccc2)c2ccccc2)CC1 | 85% (inactive) |
| CCOC(=O)N1CCC(NC(=O)c2cc3ccccn3n2)CC1 | 101% (inactive) |
| O=P(O)(CCc1ccccn1)CN1CCOCC1 | 92.5% (inactive) |
| CCCc1cc(C(=O)Nc2cc(OC)c(Cl)cc2OC)no1 | 88.8% (inactive) |
| CCN(CC)C(=O)CCCOc1ccc(Cl)cc1Cl | 83.9% (inactive) |
| CCOC(=O)c1ccc(NC(=O)C2C3C=CC(C3)C2C(=O)O)cc1 (stereo not given) | 106% (inactive) |
| Cc1ccc(C2=[N+]([O-])C3(CCCCC/C3=N\O)N(O)C2(C)C)o1 (stereo not given) | 93.7% (inactive) |
| Cc1ccc(N(C)C(=O)N2CCN(S(=O)(=O)c3ccc(C)cc3)CC2)cc1 | 96.6% (inactive) |
| COc1ccc(OC)c(NC(=O)Cn2cnc3c(cnn3-c3ccccc3)c2=O)c1 | 94.2% (inactive) |
| CC1CCCCC1NC(=O)CCS(=O)(=O)c1cccc2nonc12 (stereo not given) | 102% (inactive) |
| O=C(NCCSCc1ccco1)c1ccc(CN2CCOCC2)cc1 | 99.7% (inactive) |
